Measurements reported in the supplement of paper PMC12669032.

How the values were obtained:
Experiment in all cases: growth AUC relative to DMSO control (median of replicates) (fraction); higher = more growth (less inhibition), active = hit call of the paper
Details in all cases: 20 µM; 24 h;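 active = AUC reduced over 20% with Padj below 0.05 in at least 2 of 3 replicates; inactive = otherwise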
Akkermansia muciniphila = system: Akkermansia muciniphila
Outline: (§1)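 Gut bacterial monocultures in mGAM were treated with 20 µM compound (1% DMSO) and grown anaerobically at 37 °C in round-bottom 96-well plates from OD600 0.05. OD600 was read hourly for 24 h, with the minimum OD set to 0. Area under the growth curve was normalised to the plate median of solvent-only wells, or to row and column medians on the industrial chemical plate. Each value is the median of three biological replicates, each grown on a separate day.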

Bacteroides caccae = system: Bacteroides caccae
Outline: as §1

Bacteroides clarus = system: Bacteroides clarus
Outline: as §1

Bacteroides dorei = system: Bacteroides dorei
Outline: as §1

Bacteroides stercoris = system: Bacteroides stercoris
Outline: as §1

[1] = system: Bacteroides thetaiotaomicron
Outline: as §1

Bacteroides uniformis = system: Bacteroides uniformis
Outline: as §1

[2] = system: Bifidobacterium longum subsp. longum
Outline: as §1

Clostridium difficile = system: Clostridium difficile
Outline: as §1

Collinsella aerofaciens = system: Collinsella aerofaciens
Outline: as §1

Coprococcus comes = system: Coprococcus comes
Outline: as §1

Escherichia coli ED1a = system: Escherichia coli ED1a
Outline: as §1

Escherichia coli IAI1 = system: Escherichia coli IAI1
Outline: as §1

Eubacterium rectale = system: Eubacterium rectale
Outline: as §1

[3] = system: Fusobacterium nucleatum subsp. animalis
Outline: as §1

Lactobacillus gasseri = system: Lactobacillus gasseri
Outline: as §1

Lactobacillus paracasei = system: Lactobacillus paracasei
Outline: as §1

Odoribacter splanchnicus = system: Odoribacter splanchnicus
Outline: as §1

[4] = system: Parabacteroides distasonis
Outline: as §1

Parabacteroides merdae = system: Parabacteroides merdae
Outline: as §1

Measured: growth AUC

O=C(O)C(Cl)Cl
inactive: Akkermansia muciniphila 0.875 | Bacteroides caccae 0.977 | Bacteroides clarus 0.966 | Bacteroides dorei 1.02 | Bacteroides stercoris 0.994 | [1] 0.999 | Bacteroides uniformis 1.01 | [2] 1.01 | Clostridium difficile 1 | Collinsella aerofaciens 0.981 | Coprococcus comes 0.959 | Escherichia coli ED1a 1.01 | Escherichia coli IAI1 0.966 | Eubacterium rectale 0.977 | [3] 1.04 | Lactobacillus gasseri 1.04 | Lactobacillus paracasei 1.05 | Odoribacter splanchnicus 0.997 | [4] 0.998 | Parabacteroides merdae 1.03

C#CCC1=C(C)C(OC(=O)C2C(C=C(C)C)C2(C)C)CC1=O (stereo not given)
inactive: Akkermansia muciniphila 1.05 | Bacteroides caccae 0.892 | Bacteroides clarus 1.04 | Bacteroides dorei 0.964 | Bacteroides stercoris 1.01 | [1] 1.01 | Bacteroides uniformis 0.932 | [2] 1.02 | Clostridium difficile 0.969 | Collinsella aerofaciens 0.985 | Coprococcus comes 0.997 | Escherichia coli ED1a 1.02 | Escherichia coli IAI1 1 | Eubacterium rectale 1.03 | [3] 1.06 | Lactobacillus gasseri 0.998 | Lactobacillus paracasei 1 | Odoribacter splanchnicus 1.11 | [4] 0.952 | Parabacteroides merdae 0.946

CCOP(=S)(OCC)SCSc1ccc(Cl)cc1
inactive: Akkermansia muciniphila 1.04 | Bacteroides caccae 0.954 | Bacteroides clarus 0.972 | Bacteroides dorei 0.984 | Bacteroides stercoris 1.09 | [1] 0.987 | Bacteroides uniformis 0.943 | [2] 1.03 | Clostridium difficile 1 | Collinsella aerofaciens 0.963 | Coprococcus comes 0.975 | Escherichia coli ED1a 0.986 | Escherichia coli IAI1 0.964 | Eubacterium rectale 0.909 | [3] 1.07 | Lactobacillus gasseri 0.884 | Lactobacillus paracasei 1 | Odoribacter splanchnicus 1.06 | [4] 0.911 | Parabacteroides merdae 0.977

CCOC(=O)CCN(SN(C)C(=O)Oc1cccc2c1OC(C)(C)C2)C(C)C
inactive: Akkermansia muciniphila 1.1 | Bacteroides caccae 1.04 | Bacteroides clarus 0.985 | Bacteroides dorei 1 | Bacteroides stercoris 0.982 | [1] 1.02 | Bacteroides uniformis 1.05 | [2] 1.01 | Clostridium difficile 0.999 | Collinsella aerofaciens 0.978 | Coprococcus comes 1.01 | Escherichia coli ED1a 0.994 | Escherichia coli IAI1 1.01 | Eubacterium rectale 1.1 | [3] 0.907 | Lactobacillus gasseri 0.911 | Lactobacillus paracasei 1.01 | Odoribacter splanchnicus 1.02 | [4] 1.05 | Parabacteroides merdae 0.979

CC(C)OC(=O)Nc1ccccc1
inactive: Akkermansia muciniphila 0.984 | Bacteroides caccae 1.02 | Bacteroides clarus 1.02 | Bacteroides dorei 1.07 | Bacteroides stercoris 1.12 | [1] 1.01 | Bacteroides uniformis 0.98 | [2] 0.988 | Clostridium difficile 1.05 | Collinsella aerofaciens 1.02 | Coprococcus comes 1.03 | Escherichia coli ED1a 0.994 | Escherichia coli IAI1 1.01 | Eubacterium rectale 0.991 | [3] 1.02 | Lactobacillus gasseri 1.13 | Lactobacillus paracasei 1.04 | Odoribacter splanchnicus 0.962 | [4] 1.01 | Parabacteroides merdae 1

CNC(=O)O/N=C/C(C)(C)S(C)=O (stereo not given)
inactive: Akkermansia muciniphila 0.978 | Bacteroides caccae 1.04 | Bacteroides clarus 0.991 | Bacteroides dorei 1.01 | Bacteroides stercoris 1.02 | [1] 0.988 | Bacteroides uniformis 1.03 | [2] 0.935 | Clostridium difficile 1.01 | Collinsella aerofaciens 1.02 | Coprococcus comes 0.987 | Escherichia coli ED1a 0.993 | Escherichia coli IAI1 1 | Eubacterium rectale 1.08 | [3] 0.996 | Lactobacillus gasseri 1.01 | Lactobacillus paracasei 1.01 | Odoribacter splanchnicus 0.955 | [4] 1.02 | Parabacteroides merdae 1

C=C/C=C/CC1=C(C)C(OC(=O)[C@@H]2C(/C=C(\C)C(=O)OC)C2(C)C)CC1=O.C=C/C=C/CC1=C(C)[C@@H](OC(=O)[C@@H]2C(C=C(C)C)C2(C)C)CC1=O (stereo not given in full)
inactive: Akkermansia muciniphila 0.901 | Bacteroides caccae 0.966 | Bacteroides clarus 0.918 | Bacteroides dorei 1.02 | Bacteroides stercoris 0.87 | [1] 0.967 | Bacteroides uniformis 0.971 | [2] 0.698 | Clostridium difficile 1.01 | Collinsella aerofaciens 0.949 | Coprococcus comes 0.953 | Escherichia coli ED1a 1.01 | Escherichia coli IAI1 0.966 | Eubacterium rectale 0.858 | [3] 1.04 | Lactobacillus gasseri 1.02 | Lactobacillus paracasei 0.864 | Odoribacter splanchnicus 0.985 | [4] 0.954 | Parabacteroides merdae 0.932

CC(C)C(C(=O)OC(C#N)c1cccc(Oc2ccccc2)c1)c1ccc(Cl)cc1 (stereo not given)
inactive: Akkermansia muciniphila 0.88 | Bacteroides caccae 0.977 | Bacteroides clarus 1 | Bacteroides dorei 0.935 | Bacteroides stercoris 1.1 | [1] 1.02 | Bacteroides uniformis 0.986 | [2] 0.765 | Clostridium difficile 1.01 | Collinsella aerofaciens 0.903 | Coprococcus comes 1 | Escherichia coli ED1a 1.01 | Escherichia coli IAI1 0.963 | Eubacterium rectale 0.901 | [3] 1.02 | Lactobacillus gasseri 0.9 | Lactobacillus paracasei 1.11 | Odoribacter splanchnicus 0.893 | [4] 1.01 | Parabacteroides merdae 0.974

CCC/C(=N\OCC)C1=C(O)CC(CC(C)SCC)CC1=O (stereo not given)
inactive: Akkermansia muciniphila 0.936 | Bacteroides caccae 1.01 | Bacteroides clarus 0.989 | Bacteroides dorei 1.02 | Bacteroides stercoris 0.974 | [1] 0.992 | Bacteroides uniformis 1.01 | [2] 0.85 | Clostridium difficile 1.01 | Collinsella aerofaciens 1.01 | Coprococcus comes 0.986 | Escherichia coli ED1a 0.986 | Escherichia coli IAI1 0.973 | Eubacterium rectale 0.937 | [3] 0.867 | Lactobacillus gasseri 0.964 | Lactobacillus paracasei 0.978 | Odoribacter splanchnicus 0.979 | [4] 0.991 | Parabacteroides merdae 0.988

CC(C)N1C(=O)N(c2ccccc2)CSC1=NC(C)(C)C
inactive: Akkermansia muciniphila 0.893 | Bacteroides caccae 0.957 | Bacteroides clarus 0.902 | Bacteroides dorei 0.946 | Bacteroides stercoris 0.977 | [1] 0.927 | Bacteroides uniformis 0.981 | [2] 0.99 | Clostridium difficile 1.02 | Collinsella aerofaciens 0.971 | Coprococcus comes 0.943 | Escherichia coli ED1a 0.967 | Escherichia coli IAI1 1.02 | Eubacterium rectale 0.956 | [3] 0.966 | Lactobacillus gasseri 0.963 | Lactobacillus paracasei 1.03 | Odoribacter splanchnicus 1.02 | [4] 0.946 | Parabacteroides merdae 0.997

O=C(Nc1ccccc1-c1ccc(Cl)cc1)c1cccnc1Cl
inactive: Akkermansia muciniphila 0.987 | Bacteroides caccae 0.998 | Bacteroides clarus 0.986 | Bacteroides dorei 0.998 | Bacteroides stercoris 1.01 | [1] 0.958 | Bacteroides uniformis 0.966 | [2] 1.03 | Clostridium difficile 0.998 | Collinsella aerofaciens 0.999 | Coprococcus comes 1 | Escherichia coli ED1a 0.981 | Escherichia coli IAI1 1.01 | Eubacterium rectale 0.968 | [3] 0.956 | Lactobacillus gasseri 1.08 | Lactobacillus paracasei 0.972 | Odoribacter splanchnicus 0.86 | [4] 0.839 | Parabacteroides merdae 0.998

O=c1[nH]c2c(c(=O)n1C1CCCCC1)CCC2
inactive: Akkermansia muciniphila 0.895 | Bacteroides caccae 1.01 | Bacteroides clarus 0.944 | Bacteroides dorei 0.957 | Bacteroides stercoris 0.925 | [1] 0.978 | Bacteroides uniformis 0.972 | [2] 0.963 | Clostridium difficile 0.972 | Collinsella aerofaciens 0.95 | Coprococcus comes 0.945 | Escherichia coli ED1a 0.99 | Escherichia coli IAI1 0.987 | Eubacterium rectale 0.899 | [3] 0.834 | Lactobacillus gasseri 0.923 | Lactobacillus paracasei 1.02 | Odoribacter splanchnicus 0.98 | [4] 0.999 | Parabacteroides merdae 0.973

Nc1ccncc1
inactive: Akkermansia muciniphila 0.943 | Bacteroides caccae 0.997 | Bacteroides clarus 0.997 | Bacteroides dorei 1.04 | Bacteroides stercoris 1.02 | [1] 0.981 | Bacteroides uniformis 0.987 | [2] 0.911 | Clostridium difficile 1 | Collinsella aerofaciens 1 | Coprococcus comes 0.95 | Escherichia coli ED1a 0.99 | Escherichia coli IAI1 0.983 | Eubacterium rectale 0.949 | [3] 0.969 | Lactobacillus gasseri 0.897 | Lactobacillus paracasei 1 | Odoribacter splanchnicus 0.974 | [4] 1.02 | Parabacteroides merdae 1.02

O=c1ccc(=O)[nH][nH]1
inactive: Akkermansia muciniphila 1.2 | Bacteroides caccae 0.973 | Bacteroides clarus 1.01 | Bacteroides dorei 0.989 | Bacteroides stercoris 0.951 | [1] 1 | Bacteroides uniformis 1.05 | [2] 1.62 | Clostridium difficile 0.954 | Collinsella aerofaciens 0.92 | Coprococcus comes 0.996 | Escherichia coli ED1a 0.973 | Escherichia coli IAI1 0.976 | Eubacterium rectale 1.06 | [3] 0.877 | Lactobacillus gasseri 0.957 | Lactobacillus paracasei 1.11 | Odoribacter splanchnicus 1.08 | [4] 1.01 | Parabacteroides merdae 0.99

Nc1c(Cl)cc([N+](=O)[O-])cc1Cl
inactive: Akkermansia muciniphila 0.958 | Bacteroides caccae 0.927 | Bacteroides clarus 0.973 | Bacteroides dorei 0.967 | Bacteroides stercoris 0.875 | [1] 0.986 | Bacteroides uniformis 1.05 | [2] 1.07 | Clostridium difficile 1 | Collinsella aerofaciens 0.897 | Coprococcus comes 1.01 | Escherichia coli ED1a 0.951 | Escherichia coli IAI1 0.962 | Eubacterium rectale 1.08 | [3] 0.898 | Lactobacillus gasseri 0.923 | Lactobacillus paracasei 1.1 | Odoribacter splanchnicus 1.03 | [4] 0.933 | Parabacteroides merdae 0.93

N#Cc1c(Cl)cccc1Cl
inactive: Akkermansia muciniphila 0.866 | Bacteroides caccae 1.03 | Bacteroides clarus 0.979 | Bacteroides dorei 1.04 | Bacteroides stercoris 0.989 | [1] 1 | Bacteroides uniformis 0.922 | [2] 0.898 | Clostridium difficile 1.01 | Collinsella aerofaciens 1.02 | Coprococcus comes 0.994 | Escherichia coli ED1a 0.999 | Escherichia coli IAI1 1.03 | Eubacterium rectale 0.936 | [3] 1.04 | Lactobacillus gasseri 1.17 | Lactobacillus paracasei 0.884 | Odoribacter splanchnicus 1.01 | [4] 1.04 | Parabacteroides merdae 1.01
